Data: PubChem BioAssay (NCI)
Compounds without any hit were thinned out: in the full panel of roughly 83,000, 20% have a hit.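 Plates (96-well) were seeded with cells, treated with compound at one concentration, and incubated for 48 hours before percent growth was determined.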 Values without a mark were called inactive. Activity calls are given as the source filed them.

tested on: OVCAR-8 ovarian; test: NCI-60 one-dose screen, 48 h (100 = growth as untreated, 0 = no growth, -100 = all killed); conditions: 10 µM
Experimental: Growth inhibition of the OVCAR-8 human tumor cell line is measured as a screen for anti-cancer activity. Cells are grown in 96 well plates and exposed to the test compound for 48 hours. Compounds are tested at a single concentration, which is 10^-5 M for most compounds. The reported endpoint is percent growth (GI% or GIPRCNT), where numbers from 0 - 100% represent growth inhibition, and numbers from -100% - 0 represent cell death. For example, a value of 40 represents 60% growth inhibition. A value of 0 means no net growth occurred over the course of the experiment. A value of -40 indicates 40% of cells at the beginning of the experiment died by the end of the experiment. A value of -100 means all cells are dead at the end of the experiment.
NCI-60 Human Tumor Cell Lines Screen was performed using the standard one-dose NCI protocol, which is described in more detail at https://dtp.cancer.gov/discovery_development/nci-60/default.htm.
Compounds with GIPRCNT values below 10 were considered active. Activity score was based on GIPRCNT using the following formula: […]
Score is 0 for GIPRCNT values of 100 or above, 50 for GIPRCNT values of 0, and 100 for GIPRCNT values of -100.

Structure (SMILES)	growth
CN1CCc2c(sc3nc4n(-c5ccc(Cl)cc5)c(=O)[nH]n4c(=O)c23)C1	93%
CC(=O)OC/C=C(/C)C[P+](c1ccccc1)(c1ccccc1)c1ccccc1	35%
OCC1OC(n2ccc3c(NO)ncnc32)C(O)C1O (stereo not given)	-32.5% (active)
CC(C)(C)c1ccc(S(=O)(=O)N[C@H]2CC[C@H]3[C@@H]4CCc5cc(OS(=O)(=O)O)ccc5[C@H]4CC[C@]23C)cc1	52.1%
CCCCCCCCCCCC[n+]1c(C)cc(N)c2ccccc21	3.24% (active)
COc1cc(CNC(=O)C2CSC3(C)c4ccccc4C(=O)N23)cc(OC)c1OC (stereo not given)	92.4%
Fc1ccc2[nH]cc(-c3nc(-c4ccsc4)cs3)c2c1	94.4%
COc1ccc(-c2cc(-c3ccccc3)nc(SCCCCCCC(=O)NO)n2)cc1	43.7%
CC[C@@H](C(=O)[C@H](C)[C@H](O)[C@@H](C)[C@H]1O[C@H]([C@@H](CC)C(=O)N(CC)CC)CC[C@H]1C)C1O[C@]2(C=C[C@@H](O)[C@]3(CC[C@@](C)([C@H]4CC[C@](O)(CC)[C@H](C)O4)O3)O2)[C@H](C)C[C@@H]1C (stereo not given in full)	25.4%
CN(C)CCCSc1ccccc1NC1=C(Cl)C(=O)C(Nc2ccccc2SCCCN(C)C)=C(Cl)C1=O	-26.5% (active)
Nc1cc(-c2ccc(Cl)cc2)nn1-c1nc2ccccc2nc1Cc1ccccc1	91.2%
CCC(=O)OC1CCC2C3CCC(=O)OC3C(C)(CCC(=O)O)CC12C (stereo not given)	61.4%
COc1ccc(/C(=N\N)C(=O)c2ccccc2)cc1 (tested in a mixture with another compound)	103%
COc1cc(-c2nn(-c3cccc(NC(=O)CCN4CCN(Cc5ccccc5)CC4)c3)cc2-c2ccncc2)ccc1Cl	12.7%
CCn1c(SC/C(=N/O)c2ccccc2)nnc1-c1ccccc1	111%
O=C1/C(=C/c2cccc(F)c2)Cc2ccccc21	97.4%
NC(CSC(c1ccccc1)(c1ccccc1)c1cccc2ccccc12)C(=O)O (stereo not given)	95.1%
O=C(CCc1nnc2sc(-c3cc(O)c(O)c(O)c3)nn12)c1nc2ccccc2[nH]1	94.7%
COC1=CC(=O)OC(c2ccc(OC)cc2)C1 (stereo not given)	105%
COc1ccc(/C=C2\CCCC3C2=Nc2ccccc2NC3c2ccc(OC)cc2)cc1 (stereo not given)	85.1%

Structure (SMILES)	growth
O=[N+]([O-])c1ccc2ncccc2c1Cl	18.6%
CC(=O)O[C@@]12CO[C@@H]1C[C@H](O)[C@@]1(C)C(=O)[C@H](O)C3=C(C)[C@@H](OC(=O)[C@H](O)[C@@H](NC(=O)OC(C)(C)C)c4ccccc4)C[C@@](O)([C@@H](OC(=O)c4ccccc4)C12)C3(C)C (stereo not given in full)	38.4%
COc1cc2cc(Oc3ccc(NC(=O)c4ccc(Cl)c(C(F)(F)F)c4)cc3)c(C)nc2cc1OC	27.7%
CCOC(=O)CSc1nc(-c2cc(OC)ccc2OC)cc(-c2ccc(OC)cc2)c1C#N	82.4%
COc1cc(-c2nn(-c3cccc(NC(=O)CN4CCOCC4)c3)cc2-c2cccnc2)ccc1Cl	76.4%
CN1CCN(CCCn2c(=O)c3sc4ncccc4c3n3nnc(-c4ccccc4)c23)CC1	16.9%
COC(=O)c1cc2oc(/C=C3/SC(=S)N(N)C3=O)cc2n1Cc1ccccc1	31.1%
COc1cc(C(=O)/C=C/c2c[nH]c3ccccc23)cc(OC)c1OC	15.9%
Cc1ccc(-n2c(C)nn3c(=O)c4c5c(sc4nc23)CN(C)CC5)cc1	103%
CN(C)c1ccc(/C=N/NC(=O)c2cccc3ccccc23)c(Cl)c1	36.5%
Cc1ccc(/C=C2/C(=O)N(C)c3ccc(S(=O)(=O)Nc4ccc(C(C)(C)C)cc4)cc32)s1	41.3%
OCC1OC(n2cnc3c(NCc4ccco4)ncnc32)C(O)C1O (stereo not given)	0.871% (active)
NC1=CC(=O)C(=O)c2cccnc21	76%
CC(=O)C1CCC2C3CC=C4CC(SC(=N)N)CCC4(C)C3CCC12C (stereo not given)	30.8%
Cc1cc(CSc2ccccc2C(=O)N2CC=C(c3ccccc3)CC2)on1	111%
COc1ccc(C(=O)N2C=Cc3ccccc3C2C#N)cc1 (stereo not given)	100%
N#Cc1ccc(C(=O)CSc2nccc(Nc3ccc(C(=O)O)cc3)n2)cc1	106%
CN(C)CCCOc1ccc(NC2=C(Cl)C(=O)C(Nc3ccc(OCCCN(C)C)cc3)=C(Cl)C2=O)cc1	-68.3% (active)
Nc1ccn(Cc2nnc(CCC(=O)c3nc4ccccc4[nH]3)o2)c(=O)n1	88.5%
O=C1C=C(Nc2cccc(Br)c2)c2ccccc2C1=O	69.5%
